Key:
Settings in all cases: concentration: 1 μM,replicates: in singlicate; n = 1
CDC2L2 = tested on: CDC2L2
CDC2L5 = tested on: T1, CDC2L5
T1 construct: gene CDK13

CDK11 = tested on: T2, CDK11
T2 construct: gene CDK19

CDK2 = tested on: CDK2
CDK3 = tested on: CDK3
CDK4-cyclinD1 = tested on: CDK4-cyclinD1
CDK4-cyclinD3 = tested on: CDK4-cyclinD3
CDK4 = tested on: CDK4
CDK5 = tested on: CDK5
CDK7 = tested on: CDK7
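Note: KINOMEscan kinase panel screen.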

| SMILES | %Inh (CDC2L2) [%] | %Inh (CDC2L5) [%] | %Inh (CDK11) [%] | %Inh (CDK2) [%] | %Inh (CDK3) [%] | %Inh (CDK4-cyclinD1) [%] | %Inh (CDK4-cyclinD3) [%] | %Inh (CDK4) [%] | %Inh (CDK5) [%] | %Inh (CDK7) [%] |
| --- | --- | --- | --- | --- | --- | --- | --- | --- | --- | --- |
| CC(=O)Nc1ccc(-c2cc3ncnc(SCC(=O)O)c3s2)cc1 | 17 | 0 | 26 | 12 | 4 | 16 | 31 | 0 | 14 | 40 |
| COc1cccc(CNC(=O)NC2CCN(c3ccnc(Nc4cc(OC)c(OC)c(OC)c4)n3)C2)c1 (centres unmarked) [GSK1379765] | 25 | 0 | 22 | 0 | 8 | 4 | 0 | 14 | 0 | 0 |
| O=C1NCCc2[nH]c(-c3ccncc3)cc21 | 0 | 38 | 22 | 1 | 13 | 21 | 36 | 27 | 29 | 71 |
| Cc1ccn2nc(-c3ccc(F)cc3)c(-c3ccncc3)c2c1.Cl [GW457859] | 24 | 0 | 1 | 0 | 2 | 18 | 0 | 50 | 0 | 47 |
| COc1ccc(Nc2nccc(N3CCC(NC(=O)c4cccc(C#N)c4)C3)n2)cc1 (centres unmarked) [GSK1379730] | 0 | 0 | 4 | 0 | 26 | 34 | 0 | 36 | 7 | 0 |
| Cc1ccc(CC(=O)N2CCc3cc(-c4cn(C)c5ncnc(N)c45)ccc32)cc1 [GSK2634758] | 21 | 0 | 72 | 5 | 0 | 0 | 0 | 26 | 10 | 1 |
| N#Cc1cccc(C(=O)NC2CCN(c3ccnc(Nc4ccc(F)cc4)n3)C2)c1 (centres unmarked) [GSK1379708] | 0 | 0 | 4 | 0 | 0 | 0 | 0 | 10 | 0 | 0 |
| CN1CCN(CCNc2nc3cc(Oc4ccc(NC(=O)Nc5cc(C(F)(F)F)ccc5F)cc4)ccc3[nH]2)CC1.Cl.Cl [GW768504] | 7 | 0 | 47 | 0 | 6 | 0 | 0 | 2 | 0 | 96.6 |
| O=C(NOCC1CC1)c1cc(Br)c(F)c(F)c1Nc1ccc(I)cc1Cl | 0 | 0 | 0 | 0 | 14 | 0 | 17 | 14 | 0 | 0 |
| CN(c1ccc2c(c1)nc(NCc1ccc(F)cc1)n2C)c1ccnc(Nc2ccc(CS(C)(=O)=O)cc2)n1.Cl [GW813244] | 92.6 | 0 | 26 | 5 | 6 | 0 | 10 | 22 | 0 | 31 |
| C[C@@H](Oc1cc(-n2cnc3cc(-c4cnn(C)c4)ccc32)sc1C(N)=O)c1ccccc1Cl [GSK580432] | 0 | 0 | 28 | 26 | 20 | 0 | 3 | 18 | 0 | 0 |
| CC(=O)c1c(-c2ccncc2)[nH]c(-c2ccncc2)c1C [GW493036] | 4 | 0 | 13 | 31 | 53 | 0 | 38 | 0 | 0 | 96.2 |
| O=C(Nc1ccccc1)c1cccc(Oc2ccc3nccn3n2)c1 | 28 | 0 | 0 | 0 | 15 | 11 | 6 | 22 | 0 | 12 |
| Cn1ccc2ncnc(Oc3ccc(NC(=O)Nc4cccc(C(F)(F)F)c4)c(F)c3)c21 | 0 | 33 | 99.3 | 7 | 39 | 16 | 0 | 0 | 10 | 68 |
| O=C(Nc1ccc(Oc2ccc3nc(NC(=O)C4CC4)cn3n2)c(F)c1)c1cccn(-c2ccccc2)c1=O | 6 | 0 | 28 | 0 | 39 | 0 | 0 | 0 | 0 | 0 |
| Cl.Nc1n[nH]c2cc(-c3ccccn3)ccc12 [GSK2189892] | 23 | 0 | 2 | 0 | 0 | 0 | 0 | 0 | 0 | 0 |
| C[C@@H](Oc1cc(-n2cnc3cc(-c4ccncc4)ccc32)sc1C(N)=O)c1ccccc1Cl [GSK479719] | 0 | 0 | 0 | 42 | 29 | 0 | 21 | 0 | 0 | 1 |

— article PMC5540273 (PLoS ONE, 2017)
